# Screens deposited in PubChem BioAssay by National Center for Advancing Translational Sciences (NCATS).
# Vaccinia Venus – qHTS for Stage-Specific Inhibitors of Vaccinia Orthopoxvirus: Venus Reporter Primary qHTS; 330,000 compounds, 0.46% hits; Potency, µM (top dose mostly 36.5 µM), inactives show at the highest dose activity change, negative = inhibition, usual class: inhibitors; Vaccinia virus Venus reporter expression, fluorescence; calls by dose curve; tested in A549 cells; also: potency is read from the fitted curve at half-maximal effect; nearly all actives have a fitted effect of over 30% in size
# HCMV inh – qHTS Assay for inhibitors of the human cytomegalovirus (HCMV) | activity change, negative = inhibition, % at 57.5 µM | HFF cells, HCMV-luciferase reporter, 72 h; active compounds read low | 410,000 compounds, 4.5% hits | AID 1259415, 2018; in the data active = activity change below about -60%; inconclusive = no clear call, values can overlap the other calls; inactive = above about -39%
#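 Cell-based, HFFs, 1000 cells/well, 16 h 37C; cpds in DMSO + HCMV-luc, MOI 1 PFU/cell; 72 h 37C; OneGlo luminescence after 5 min RT; norm. to buffer vs Salinomycin 10uM.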
# Sm TGR inh – qHTS Assay for the Inhibitors of Schistosoma Mansoni Peroxiredoxins; Schistosoma mansoni thioredoxin glutathione reductase (TGR), Q962Y6; purified TGR, DTNB reduction, TNB absorbance 405 nm; Potency, µM (highest dose often 114 µM), without a hit: at the top dose activity change, negative = inhibition, usual class: inhibitors; 360,000 compounds, 3% hits; AID 485364, 2010; also: potency is read from the fitted curve at half-maximal effect; nearly all actives have a fitted effect of over 60% in size
#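 Kinetic colorimetric format: TGR-catalysed, NADPH-driven DTNB reduction monitored via TNB absorbance. Enzyme dispensed at 20 nM; compound exposure 15 min at room temperature before reaction start.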
# FMDV inh – High Throughput Screening for Foot and Mouth Disease Virus Antivirals. FMDV antiviral cell-based qHTS. Potency, µM (doses to about 57.9 µM), without a hit: at the highest dose activity change, negative = inhibition, usual class: inhibitors. 410,000 compounds, 1.2% hits. AID 1159524, 2015; calls by dose curve; tested in HEK293T cells; also: read-out not given here; potency is read from the fitted curve at half-maximal effect; nearly all actives have a fitted effect of over 45% in size
# HCV inhibitor – qHTS Assay for Inhibitors of Hepatitis C Virus (HCV); Huh7.5.1 HCVcc-Cre infection, luciferase reporter, 44 h; Potency, µM (top dose mostly 41.8 µM), for the others: at the top dose activity change, negative = inhibition, usual class: inhibitors; 340,000 compounds, 3.4% hits; also: potency is read from the fitted curve at half-maximal effect
#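 After 44 h co-culture of compound, cells and HCVcc-Cre (~0.5 moi), substrate is added for 15 min at room temperature and luciferase measured over 15 sec. Cells were seeded at 1,000/well and pre-cultured 4 h.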
# Vaccinia mCherry – qHTS for Stage-Specific Inhibitors of Vaccinia Orthopoxvirus: mCherry Reporter Primary qHTS | Potency, µM (top dose mostly 36.5 µM), without a hit: at the top dose activity change, negative = inhibition, most hits filed as inhibitors | AID 720579, 2013 | Vaccinia virus mCherry reporter infection, fluorescence | 310,000 compounds, 0.63% hits; calls by dose curve; tested in A549 cells; also: potency is read from the fitted curve at half-maximal effect; nearly all actives have a fitted effect of over 35% in size
# * hit, by the source's call; i = inactive; ? = inconclusive; . = no result given; [ ] = another dose, or the depositor's remark. The list is not random: actives were taken first. Their share in the collection is about 9.3%. Unless noted, calls follow the shape of the dose curve; as a rule, active = well fitted curve in the direction sought with a large enough effect; inconclusive = small, poorly fitted or top-dose-only effect, or another doubt; inactive = no such curve, though single readings can be large; an effect the other way counts as inactive or inconclusive. % is scaled to controls: 0 for no effect and ±100 for the full control effect.
SMILES,Vaccinia Venus,HCMV inh,Sm TGR inh,FMDV inh,HCV inhibitor,Vaccinia mCherry
COc1ccccc1CCNC(=O)CCCn1nc(C)c2c(C)n(-c3ccc(C)cc3)nc2c1=O,.,?,0%,?,-18%,.
COc1ccc(NC(=O)CSc2oc(-c3ccc(F)cc3)nc2S(=O)(=O)c2ccc(C)cc2)c(OC)c1,?,-8,45µM*,-3%,.,-19%
Cc1nc(SCC(=O)NC2(C#N)CCCC2)n(CC(C)C)c1C,-8%,-1,3%,-12%,?,i
COc1ccc(Cc2noc(-c3ccccc3)n2)cc1OC,-26%,?,10%,-20%,?,i
CCOC(=O)CSC1=NC(=O)/C(=C\c2ccc(OC(C)=O)cc2)S1,.,113,8.9µM*,22%,?,.
Cc1ccc(NCc2cccn2-c2nnc(N3CCC(C(=O)NCc4ccc(OC(C)C)cc4)CC3)s2)cc1,?,-80*,-9%,?,.,?
COC(=O)Cn1c(N2CCCC2)nc2c1c(=O)n(C)c(=O)n2C,.,4,15%,-16%,11%,.
O=C(Nc1ccncc1)C1CCN(S(=O)(=O)c2cccc(C(F)(F)F)c2)CC1,.,-29,-1%,-11%,-5%,.
CC(=O)c1ccc(OCCCC(=O)NC2CCCc3ccccc32)cc1 (stereo not drawn),-13%,-86*,10%,-1%,?,i
CC(C)N(C(=O)CCl)c1ccccc1,?,-21,.,?,10µM*,-25%
N#CC1=C(N)OC2=C(CC/C2=C\c2ccc(F)cc2)C1c1ccc(F)cc1 (stereo not drawn),.,.,25µM*,.,-7%,.
O=C1/C(=C/c2ccccc2F)SC(=S)N1CC(=O)N1CCCCC1c1cccnc1 (stereo not drawn),.,-76*,1%,0%,?,.
CC(=O)N1CCCc2cc(S(=O)(=O)N(CCN(C)C)Cc3ccccc3)ccc21,-2%,-8,5%,-2%,.,0%
Cc1nc2ccccn2c1/C(O)=C1\C(=O)C(=O)N(CCN2CCOCC2)C1c1cccnc1 (stereo not drawn),7%,-13,-21%,-19%,1µM*,.
Cc1cccc(NC(=O)CCC(=O)OCC(=O)c2ccc(Oc3ccc([N+](=O)[O-])cc3)cc2)c1,-11%,-3,40µM*,-14%,13%,-1%
Cc1cccc(CC2S/C(=N/c3ccccn3)NC2=O)c1 (stereo not drawn),-18%,-65*,-4%,-4%,10%,.
COc1ccc(COCC(O)CN2CCC(CN3C(=O)c4cccc5cccc(c45)C3=O)CC2)cc1OC (stereo not drawn),?,0,-18%,?,?,-28%
CCCCc1c(-c2ccc(F)cc2F)ncn1CCc1ccccc1OC,-29%,?,.,-18%,.,?
Cc1ccc(/C=C/C(=O)c2cc(Br)ccc2OC(=O)c2ccco2)cc1,?,?,0%,32%,?,?
Cc1nnc(SCc2cc(=O)oc3cc(O)ccc23)n1Cc1ccccc1,-10%,9,-7%,-13%,0%,-13%
Cc1cc(N2CCN(C)CC2)nc2ccc(NC(=O)c3ccc4c(c3)OCO4)cc12,?,-22,-13%,21%,10µM*,?
COCCN(C(=O)c1cc(-c2ccco2)nc2ccccc12)c1c(N)n(Cc2ccccc2)c(=O)[nH]c1=O,.,-69*,.,-7%,12%,.
COc1ccc(NC(=O)N(C)C[C@H]2OCc3cnnn3CCCC(=O)N([C@H](C)CO)C[C@@H]2C)c(OC)c1,.,14,.,.,.,.
Cc1ccc(C(C[N+](=O)[O-])c2c(C)[nH]n(-c3ccccc3)c2=O)cc1 (stereo not drawn),-13%,-34,-33%,?,15%,0%
COc1ccc(NCc2ccc3c(c2)OCO3)cc1Cl,-1%,?,-11%,.,11%,11µM*
SMILES,Vaccinia Venus,HCMV inh,Sm TGR inh,FMDV inh,HCV inhibitor,Vaccinia mCherry
CCN(CC)C(=O)CSc1nc(-c2ccccc2)ccc1C#N,.,22,8%,0%,5%,.
COc1ccc(CC(=O)Nc2nc(-c3ccncc3)cs2)cc1,-9%,-82*,-7%,-7%,?,-18%
Cc1ccc(C(C)C)c(OCC(=O)Nc2ccc(N3CCOCC3)cc2N2CCOCC2)c1,-15%,-24,-5%,0%,32µM*,-13%
CCCn1c(N2CCN(CC(=O)c3c[nH]c4ccccc34)CC2)nc2c1c(=O)[nH]c(=O)n2C,?,58,-26%,?,13µM*,?
CC[n+]1c(/C=C/C=C/N(C(C)=O)c2ccccc2)sc2cc(OC)ccc21,i,-66*,-9%,?,?,179%
CCc1ccc(C(O)(C(C)C)C(CN2CCOCC2)c2ccccc2)cc1 (stereo not drawn),.,-77*,-12%,0%,?,.
COC(=O)[C@@]12C[C@@H](CC(=O)N3CCN(C(=O)c4ccco4)CC3)C(=O)N(CCc3ccc(OC)c(OC)c3)C1=CCC(C)(C)C2,-14%,15,.,-17%,.,12%
O=C(Nc1nccs1)[C@@H]1CCCN1S(=O)(=O)c1ccc(Cl)cc1,2%,55,.,-11%,15%,-12%
Cc1ccc(-c2csc(N3CCC(C(N)=O)CC3)n2)cc1,.,88,-3%,44%,.,.
COc1ccc(N2CC(C(=O)N3CCC4(CC3)CC(=O)c3ccccc3O4)CC2=O)cc1 (stereo not drawn),-8%,-28,-3%,?,?,-23%
CN(Cc1ccccc1)C1=CC(=[N+]2CCCCC2)CC(C)(C)C1,-21%[7.34 µM],-77*,?,?,2.8µM*,i[7.34 µM]
COc1ccccc1C1C(C#N)=C(N)Oc2cc(C)n(CCCn3ccnc3)c(=O)c21 (stereo not drawn),.,59,50µM*,-5%,12%,.
CCOc1cc(S(=O)(=O)NCc2cccs2)ccc1Cl,-18%,-25,4%,33%,-3%,-24%
COc1ccc(-c2csc(NC(=O)C3COc4ccccc4O3)n2)cc1OC (stereo not drawn),-19%,-8,3%,?,11µM*,-37%
COc1ccc(S(=O)(=O)Nc2ccc(Nc3ccccc3)cc2)cc1,.,-70*,.,7%,?,.
COc1ccc(C(=O)N2CCn3c(C)ccc3C2C)cc1 (stereo not drawn),.,-36,28µM*,2%,-6%,.
Cc1ccc(NC(=O)COC(=O)C(NS(=O)(=O)c2ccc(Cl)cc2)C(C)O)cc1C (stereo not drawn),-2%,-27,45µM*,?,16%,i
COCCNc1nc(Oc2ccc(NC(C)=O)cc2)c2sc(-c3ccccc3)cc2n1,?,-16,.,-18%,.,-14%
CN(Cc1ccc(Cl)cc1Cl)C(=O)c1cccc(S(=O)(=O)NCc2ccccc2)c1,-24%,-5,.,15%,-25%,?
